This excerpt belongs to a sample that is enriched for hits.
NOMO-1 viab – STK33 inhibitor candidate reducing NOMO-1 cell viability. NOMO-1 AML viability, CellTiter-Glo luminescence, 72 h. inhibition, % (test concentration not listed). 37,000 tested, 7.5% active; in the data active = inhibition above about 80%
STK33 kin inh – blocks human STK33 kinase activity; 27,000 tested, 0.44% active; ADP-Glo luminescence, MBP substrate; Q9BYT3; inhibition, % at 12.5 µM; in the data active = inhibition above about 20%
Target sequence (Q9BYT3 whole entry, looked up): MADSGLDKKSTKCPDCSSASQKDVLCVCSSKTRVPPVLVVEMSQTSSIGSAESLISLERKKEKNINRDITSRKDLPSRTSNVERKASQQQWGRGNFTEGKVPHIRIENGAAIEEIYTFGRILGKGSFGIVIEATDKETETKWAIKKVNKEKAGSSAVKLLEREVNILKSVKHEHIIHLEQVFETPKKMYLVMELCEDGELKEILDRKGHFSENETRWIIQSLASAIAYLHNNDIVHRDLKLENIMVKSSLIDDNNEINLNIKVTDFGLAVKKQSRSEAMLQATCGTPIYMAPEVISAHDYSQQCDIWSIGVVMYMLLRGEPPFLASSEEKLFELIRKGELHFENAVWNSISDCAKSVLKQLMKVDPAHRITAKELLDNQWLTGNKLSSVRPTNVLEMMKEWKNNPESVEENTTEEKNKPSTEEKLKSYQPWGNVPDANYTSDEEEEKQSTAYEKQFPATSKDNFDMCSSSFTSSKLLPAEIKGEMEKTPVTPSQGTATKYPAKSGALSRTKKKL
PD-1 reverse act – activators reversing PD-1 mediated T-cell inhibition; 29,000 tested, under 10 active; primary human CD4 T cells, PD-L1 beads, CellTiter-Glo 96 h; AID 2316; activation, % (no concentration beside the values); call rule not given here;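 also: 0% = median vehicle wells and 100% = positive control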
Numbers without * were called inactive.

Results for C[C@H](CO)N1C[C@H](C)[C@H](CN(C)Cc2ccc(-c3ccccc3)cc2)Oc2c(NC(=O)C3CCCCC3)cccc2C1=O ?
NOMO-1 viab: 119*; PD-1 reverse act: -2

Results for CCOC(=O)c1sc(SCCS(=O)(=O)c2ccc(Cl)cc2)c2c1CCCC2=O ?
NOMO-1 viab: 30; PD-1 reverse act: 0

What do the screens show for `CCCn1cc(NC(=O)C2CC(c3ccccc3O)=NO2)cn1` (centres undefined)?
NOMO-1 viab: 57; STK33 kin inh: -1

How did COc1cc(NC(=O)COc2cccc(C)c2C)ccc1-c1cc2ccccc2oc1=O do in these assays?
NOMO-1 viab: 131*; STK33 kin inh: 2; PD-1 reverse act: -1

How did NC(=NCc1ccc(Cl)cc1Cl)NC(=O)c1nc(Cl)c(N)nc1N do in these assays?
NOMO-1 viab: 120*; STK33 kin inh: 2

What do the screens show for `COC(=O)c1ccc(CSc2nnc(CN3CCOCC3)n2C)cc1`?
NOMO-1 viab: 27; STK33 kin inh: 0; PD-1 reverse act: 0

What do the screens show for `C[C@@H]1CN([C@H](C)CO)C(=O)Cc2cc(NS(=O)(=O)c3ccc(F)cc3)ccc2O[C@@H]1CN(C)Cc1ccc(-c2ccccc2)cc1`?
NOMO-1 viab: inconclusive; PD-1 reverse act: -2

How did C[C@@H]1CN([C@H](C)CO)C(=O)c2cc(NC(=O)Cc3cn(C)c4ccccc34)ccc2O[C@H]1CN(C)Cc1ccc(Cl)c(Cl)c1 do in these assays?
NOMO-1 viab: inconclusive; STK33 kin inh: 0; PD-1 reverse act: 0

What do the screens show for `C[C@@H]1CN([C@H](C)CO)C(=O)Cc2cc(NS(=O)(=O)c3ccccc3)ccc2O[C@H]1CN(C)Cc1ccc(-c2ccccc2)cc1`?
NOMO-1 viab: inconclusive; STK33 kin inh: 4; PD-1 reverse act: -1

How did CC(=O)N(CN1C(=O)c2ccccc2C1=O)c1ccccc1C do in these assays?
NOMO-1 viab: 9; PD-1 reverse act: 0

What do the screens show for `CC(=O)O[C@H]1CC[C@H](C)[C@@]2(C)[C@H](OC(C)=O)c3c(C)coc3C(=O)[C@H]12`?
NOMO-1 viab: 11; STK33 kin inh: 1; PD-1 reverse act: -3

How did CC(CC(=O)O)CC(=O)Nc1ccc(C(=O)O)cc1 (centres undefined) do in these assays?
NOMO-1 viab: -11; STK33 kin inh: -7; PD-1 reverse act: 0

What do the screens show for `O=C(/C=N/O)Nc1cc(C(F)(F)F)cc(C(F)(F)F)c1`?
NOMO-1 viab: 116*; PD-1 reverse act: 1

What do the screens show for `CS(=O)(=O)N(CC(=O)NC1CCCCCC1)c1ccc(I)cc1`?
NOMO-1 viab: 23; STK33 kin inh: -5; PD-1 reverse act: 1

How did O=C(CSc1nnc(-c2ccccc2)o1)Nc1cccc(F)c1 do in these assays?
NOMO-1 viab: 4; STK33 kin inh: -1

How did Cn1c(SCC(=O)NC23CC4CC(CC(C4)C2)C3)nnc1-c1cccc([N+](=O)[O-])c1 do in these assays?
NOMO-1 viab: 29; STK33 kin inh: -2; PD-1 reverse act: 0

What do the screens show for `O=c1[nH]c2ccc(F)cc2c(O)c1-c1ccccc1`?
NOMO-1 viab: -10; PD-1 reverse act: -1

Results for C[C@@H]1CN([C@@H](C)CO)C(=O)c2cc(NC(=O)C3CCCCC3)ccc2O[C@@H]1CN(C)Cc1ccc(C(=O)Nc2ccccc2N)cc1 ?
NOMO-1 viab: 109*; PD-1 reverse act: -2

Results for C[C@H]1CN([C@@H](C)CO)C(=O)c2cc(NC(=O)Nc3ccc(C(F)(F)F)cc3)ccc2O[C@H]1CN(C)C(=O)Nc1ccc(F)cc1 ?
NOMO-1 viab: 76; PD-1 reverse act: 0

Results for C=CCNC(=O)[C@@H]1[C@H]2C(=O)O[C@H](c3ccccc3)[C@H](c3ccccc3)N2[C@H](c2ccc(OCCO)cc2)[C@@]12C(=O)N(C(=O)OCCOC)c1ccc(C#CCC(C(=O)OC)C(=O)OC)cc12 ?
STK33 kin inh: 5

What do the screens show for `C[C@H](CO)N1C[C@H](C)[C@H](CN(C)Cc2ccncc2)Oc2c(NC(=O)c3nc4ccccc4s3)cccc2C1=O`?
NOMO-1 viab: 88*; PD-1 reverse act: -7

What do the screens show for `Cc1cc(Br)c2c(c1)C(O)(CC(=O)c1ccc(C)o1)C(=O)N2` (centres undefined)?
NOMO-1 viab: inconclusive; STK33 kin inh: -1

Results for C[C@@H]1CN([C@H](C)CO)C(=O)Cc2cc(NS(=O)(=O)c3ccc(Cl)cc3)ccc2O[C@H]1CN(C)Cc1ccc(C(=O)Nc2ccccc2N)cc1 ?
NOMO-1 viab: 62; PD-1 reverse act: -2

What do the screens show for `c1ccc2[nH]c(SCCSc3nc4ccccc4[nH]3)nc2c1`?
NOMO-1 viab: 83*; PD-1 reverse act: 1

What do the screens show for `CCn1c(SCC(=O)Nc2ccccc2C(F)(F)F)nnc1-c1cccc(C)c1`?
NOMO-1 viab: 15; STK33 kin inh: 0; PD-1 reverse act: 0

Screens from PubChem.
